Among all 53,000 sequences or so, about 3,700 (7%) were called active.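 How the source made its calls: active means gene knockdowns whose robust z-score for IL-1 alpha signal is at least 2 or at most -2, so actives lie on both sides; inactive means the rest.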 This excerpt belongs to a sample that is enriched for actives.

The nature of this experiment: Components of the Cytosolic LPS Sensing Pathway: Gene Identification via Genome-wide siRNA Screen.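 Further: robust z of the log signal after scaling to non-targeting control siRNA wells of the plate.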 To be noted: RAW264.7 macrophages, IL-1a HTRF, actives lie on both sides, screened at 100 nM (by protocol), cells primed 5 h with Pam3CSK4 first. Put shortly: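 Using IL-1a HTRF as read-out, the screen measured release from RAW264.7 cells after 48h siRNA knockdown (100 nM), 5 h Pam3CSK4 priming and 24 h cytosolic LipidA. Values were expressed relative to negative-control wells as robust z-scores.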
With CCCUAGGUCAUAGCUUGACTT against Crtc1, the z-score was 1.58 (inactive).
For CUGAUCCUUCAAUUAACAUTT against Olfr202 the value was 0.0318 (inactive); for CCUGCCUAGAUGUUUCAGCTT against Ifna13, -0.196 (inactive); for GGCUGUGCUCAGGAUCAAATT against Olfr683, 2.37 (active).
The result for GGCCAACACUCAGAAAAGGTT against Zfp474 reads 1.59 (inactive); that for GGGCUGUGAUAUGCAACUCTT against Teddm2, -0.988 (inactive).
The result for GGCAGUUAUUCAGAAUUGATT against Nfu1 reads -2.2 (active); that for GGUGUUUGAUAAUGAAGAGTT against Dnah1, -0.214 (inactive).
For the sequence GGGAUGAUUCAAUGGAUAATT against Tbx22, the z-score is 0.789 (inactive).
For GAUGCCCAAUGUGCAAAUGTT against Defa-rs12, the z-score was 1.06 (inactive).
The result for GGAGAUUUUGGUGGCUAUUTT against Uqcrfs1 reads -1.1 (inactive); that for GGAUACCAAGAUUCCAAAUTT against Pik3r4, 2.19 (active); that for GGUCCAGCUCAUGAAACUUTT against Sik1, 0.147 (inactive).
The result for CCUAAAAUACUUUACCGGGTT against Bckdhb reads -0.025 (inactive); that for GAGCUUCUGGCUGAGAUAATT against Espn, -0.388 (inactive); that for GCGUAGAAGACACUUAUAGTT against Zc3h14, 1.47 (inactive).
The result for GCACUCAGAACAACUAAAATT against Dglucy reads 0.641 (inactive).
In the case of CCGUUUACGGCCACUAACUTT against Phkg2, the z-score was 3.68 (active).
The result for CCAGAGAUUCCCACACGUCTT against Havcr1 reads -1.37 (inactive); that for GGCGCAACGAAUAAAAAUATT against D630023F18Rik, -0.581 (inactive); that for UUGUCAUUCACUUGAUGAATT against H2bu2, 0.238 (inactive).
Take CCCUAUCAACUGAUCUUUUTT against Scml2: the z-score was -0.732 (inactive).
The result for GGACUCUUUUCUACGUGGATT against Klhl1 reads 2.54 (active); that for CCGCAAAGUGAGCAAGGUGTT against Id1, -0.63 (inactive); that for GGAACAGAAACAAGGUUUUTT against Zfand2a, 0.962 (inactive).
For GGUCCUGAUGUUGAAGGCATT against Rinl the value was 0.647 (inactive); for GGACUAGAAUAUCACAACGTT against Iqub, 0.905 (inactive); for CGACUUGAACUCUAUGGCGTT against Ascl1, -0.12 (inactive).
For GUCAGAACCAUAGCCAUGATT against Vmn1r202 the value was -0.623 (inactive); for GGUGUUUCAUAAGAAGGAATT against 1700010H22Rik, -1.01 (inactive).
For the sequence GCCCUGGAUCAUUGAGUGATT against Atp2b1, the z-score was 0.749 (inactive).
For GGAUGAAAGUCCAACCACATT against Tulp2 the value was -0.17 (inactive); for GGUGUAAAGUAAUCAAGGCTT against Dbx2, 0.453 (inactive).
The result for CCAUCAGGACUCGUGAAUGTT against Fign reads -2.09 (active); that for GCCCUAUUCCCAACUAUUCTT against Nefl, -0.481 (inactive); that for CGCAUGAUAACUAGAGAAUTT against Slitrk3, -0.269 (inactive).
Regarding GGAGAAGAACUAAAACUUATT against Bbs7, the z-score was 0.846 (inactive).
For GGAGAGGUGGUAUUGUUGGTT against Olfr1297 the value was 0.29 (inactive).
The result for UCUACAGGACUAUUAGAUUTT against Wnt6 reads 0.563 (inactive).
The result for GCGGACUACUAUGCUAAAGTT against Tgfb1 reads 1.08 (inactive).
In the case of GGUUAUCCUCAUUGAUCCGTT against Rpl15, the z-score is 0.0822 (inactive).
For GGCUCUUUGUUCAGUUUUUTT against Fxyd3, the z-score is 2.52 (active).
Turning to GGAGCAGCUGAGAGAAAAATT against Ccdc144b, the z-score is -0.413 (inactive).
For GGUUUUCAGUACAUCCUGGTT against Cryba4 the value was 0.183 (inactive); for GCUUAUGAUUCCAAGGCAGTT against Serpina6, 0.9 (inactive); for GCCCUUUCAUCAAUAAUGUTT against Slc12a7, -0.113 (inactive).
The result for GGAUGGACCAUCAGCUUCATT against Olfr1152 reads -2.25 (active); that for GGCUCUCAAUUUUAUUUCUTT against Ncaph2, 0.894 (inactive).
On to GAUAAUGGUCACUAAAUCUTT against Vmn1r4, for which the z-score is -1.65 (inactive).
For GGCCAUCGCACUUAAACUUTT against 1700123K08Rik the value was -0.578 (inactive); for CCCAGACGAGAACUGUAUCTT against Sqor, -0.0381 (inactive); for GGACACAAAGAAGAAGAGGTT against Tarsl2, 0.707 (inactive).
For ACCCUCACCUCGCAUGACUTT against Pcbd2, the z-score is -1.57 (inactive).
The result for GGUGUCUGCUUCUUCAAAGTT against Slc25a26 reads -2.33 (active); that for AUGCAAGAGGAACGUAUCATT against Olfr1181, -0.572 (inactive); that for GCAUGGAGAGAACCUGAAATT against Trim69, -0.801 (inactive).
The result for GGUUAAGAGCGUACGUUUUTT against Tmem204 reads 1.46 (inactive); that for GCAUUUGUACAUUGUGACUTT against Ces5a, -2.28 (active).
The result for GCUGAUCAUCCGUUUCACUTT against Hdc reads -0.227 (inactive); that for GGGCUGACUAUUAUUUCAGTT against Cysltr2, -0.107 (inactive); that for GGUGCUUCACAGAAUGUGUTT against Olfr784, -1.8 (inactive).
Regarding GGCGUGUUGAGACAAUCCUTT against Lkaaear1, the z-score was -0.815 (inactive).
The result for GGAGUAUGGCGAAUUCUAUTT against Hsp90ab1 reads 1.34 (inactive); that for GGGAAAAGGUCAGUGAAGUTT against Fam219b, -0.305 (inactive); that for GGAGAGCAUUCCCAUUGCUTT against Ddx6, -2 (active).
The result for GCAGUGUCCAAAGCACUUUTT against Slc6a9 reads -1.14 (inactive); that for CGGCUUCUUAGGAAACUCUTT against Olfr358, -0.369 (inactive); that for CGAGAGCAUUAAUUACUUCTT against Sulf1, 0.621 (inactive).
For GGAGGAGUCCCAUAACUCATT against Cby2 the value was 1.05 (inactive).
GGAACAUAACUCUUGUAUATT against Dhx35: the z-score is -1.52 (inactive).
For CCAAUUCACUUAGGAGCUGTT against Psma4 the value was -2.1 (active); for GGUGCCCAUAAUAGCCAUCTT against Polr2c, -1.02 (inactive); for GCCCAGCUCAAAUCUCCAUTT against Defb41, 1.05 (inactive).
The result for GGAGAGCUGUUUGACUACATT against Melk reads 1.45 (inactive); that for CCCUGGUCGUCAUUUUCAATT against Morc2b, 1.54 (inactive); that for CCAUAUGAUAAGCAUAAGCTT against Zfp449, 0.149 (inactive).
As for CCAUUCUACACUUUUCCACTT against Krtap1-5, the z-score was -0.909 (inactive).
The result for GGAAUCAGCAAUGGACCCUTT against Parn reads -0.818 (inactive).
As to GGUCAAAGUUAUGCAAUGUTT against Rp9, the z-score is -2.02 (active).
The result for GGCUGCUUAGCUUUAAUGGTT against Ccdc177 reads -0.674 (inactive); that for GGAGCUUUUAAGAAUGUGGTT against Ireb2, -1.57 (inactive); that for GGAAGAAUUUGACAACCGCTT against Mrps18c, 0.583 (inactive).
For GGACACUAUAAGAAAGGAATT against Fnta the value was 0.708 (inactive); for GGAGAAACUUCUUUAAAGCTT against 5830427D03Rik, 0.573 (inactive); for CCCUACUGUAUUAGAAAACTT against Dnph1, 2.1 (active).
For GCUACAGGAUUUAUACAUGTT against Dhx29 the value was 0.865 (inactive); for GCGCGAUUCAGAGGUUUCATT against Raver2, 0.238 (inactive).
Take GGCUCUCAUCCAUCUCCUUTT against Olfr715: the z-score is -1.79 (inactive).
The result for “GGAAAAUGGAGAACUAAAGTT against Uxs1” reads 1.88 (inactive); that for GGACACUGUACAGAAGCUGTT against Asb18, -2.31 (active).
With GCUGUCGUUGAAGGCAUUGTT against Olfr317, the z-score is -0.828 (inactive).
For GGUUGUGAGUGAGAACACUTT against Prss35 the value was 0.738 (inactive); for GGUUUCUGCCAUCCAUCAGTT against Zfa-ps, -0.705 (inactive); for GGCAUCCUUGAGCUUUAAATT against Nufip2, -0.0213 (inactive).
The result for GGUGGUCUGAGAAAUACUCTT against Czib reads 2.06 (active); that for GCUCAUGACACUCUUCCUGTT against Spib, 1.45 (inactive); that for GGCAGUCAUUACCUAUCAGTT against Atp7b, -0.271 (inactive).
The result for GCUUGGGUAAUAGAAAUCATT against Btnl1 reads 0.6 (inactive); that for GGAGUAUGCGUACCUGAAGTT against Nr0b2, -0.903 (inactive).
For GCAUAAGCCUAAAAAUUCUTT against Ptprd, the z-score is 0.43 (inactive).
For GGAGGCUUAUCCUAAAAAGTT against 6330444E15Rik the value was -1.02 (inactive); for GGUACCCACUAGAGGAUCATT against Madd, -2.61 (active); for CCGAUAAUGCUUUCUUUGGTT against Ppp1cc, 0.547 (inactive).
For GGAGAUCACAGCAAUCCGATT against Ccna1 the value was -1.01 (inactive); for GUACUAGUGGUGACUGCAUTT against Olfr462, -0.0789 (inactive); for GGUCUAUGCGAUGCUAUACTT against Sarm1, -0.508 (inactive).
For GGAUCAUUCUGUGAACAAGTT against Ly6h, the z-score is 1.52 (inactive).
For GGAUAUGGGAAUGAAAGCATT against Nyap2, the z-score is -2.21 (active).

Values taken from PubChem BioAssay AID1508600 (Functional Genomics Laboratory (NCATS/FGL), 2020).
